DAX1 inh-1 = DAX1 (NR0B1) inhibitors on StAR promoter, primary screen, cell-based, luminescence, SF-1 (NR5A1), full-length DAX-1. actives 1.1% (n = 370,000). AID 652010, 2013. inhibition, % at 6.8 µM. HEK293T StAR-luciferase reporter, SF-1/DAX-1 repression relief;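 active = inhibition above the mean over all tested compounds plus 3 SD, cut at about 3.6% in these data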;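 note: 0% = DAX-1 cells with DMSO and 100% = cells lacking DAX-1 with DMSO; higher inhibition means more luminescence from relief of DAX-1 repression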
ssDAF12 agonist = S. stercoralis DAF-12 nuclear receptor activators, primary screen, cell-based, luminescence, HEK293, GRIP1 co-expression, lit1-tk-luc; activation, % at 6.8 µM; AID 652126, 2013; Nuclear hormone receptor DAF-12 (Strongyloides stercoralis); HEK293 ssDAF-12/GRIP1 lit1-tk-luc reporter; % of 3 µM dafachronic acid response; actives 1% (n = 370,000);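 active = activation above the mean over all tested compounds plus 3 SD, cut at about 0.9% in these data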;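 note: 0% = DMSO-only wells and 100% = 3 µM delta7-dafachronic acid wells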
hgDAF-12 ag = H. glycines DAF-12 receptor agonists, primary screen, cell-based, luminescence, HEK293, GAL4 fusion, UAS-luciferase | HEK293 GAL4-hgDAF12 UAS-luciferase reporter, agonist luminescence; normalized to butyrate control | activation, % at 6.8 µM | Nuclear hormone receptor DAF-12 (Heterodera glycines), GAL4 fusion | actives 1.8% (n = 370,000);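 active = activation above a cutoff set at the mean of all screened compounds plus 3 SD, cut at about 10% in these data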;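 note: 0% = DMSO wells and 100% = sodium butyrate wells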
AHR act = AHR activators, primary screen, cell-based, luminescence, luciferase reporter, human; Aryl hydrocarbon receptor (Homo sapiens), P35869; AHR-responsive luciferase reporter cells; activation, % at 5 µM; actives 2.5% (n = 320,000); AID 2796, 2010; in the data active = activation above about 47%;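 note: 0% = vehicle wells and 100% = reference agonist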
Target sequence (P35869 whole entry, looked up): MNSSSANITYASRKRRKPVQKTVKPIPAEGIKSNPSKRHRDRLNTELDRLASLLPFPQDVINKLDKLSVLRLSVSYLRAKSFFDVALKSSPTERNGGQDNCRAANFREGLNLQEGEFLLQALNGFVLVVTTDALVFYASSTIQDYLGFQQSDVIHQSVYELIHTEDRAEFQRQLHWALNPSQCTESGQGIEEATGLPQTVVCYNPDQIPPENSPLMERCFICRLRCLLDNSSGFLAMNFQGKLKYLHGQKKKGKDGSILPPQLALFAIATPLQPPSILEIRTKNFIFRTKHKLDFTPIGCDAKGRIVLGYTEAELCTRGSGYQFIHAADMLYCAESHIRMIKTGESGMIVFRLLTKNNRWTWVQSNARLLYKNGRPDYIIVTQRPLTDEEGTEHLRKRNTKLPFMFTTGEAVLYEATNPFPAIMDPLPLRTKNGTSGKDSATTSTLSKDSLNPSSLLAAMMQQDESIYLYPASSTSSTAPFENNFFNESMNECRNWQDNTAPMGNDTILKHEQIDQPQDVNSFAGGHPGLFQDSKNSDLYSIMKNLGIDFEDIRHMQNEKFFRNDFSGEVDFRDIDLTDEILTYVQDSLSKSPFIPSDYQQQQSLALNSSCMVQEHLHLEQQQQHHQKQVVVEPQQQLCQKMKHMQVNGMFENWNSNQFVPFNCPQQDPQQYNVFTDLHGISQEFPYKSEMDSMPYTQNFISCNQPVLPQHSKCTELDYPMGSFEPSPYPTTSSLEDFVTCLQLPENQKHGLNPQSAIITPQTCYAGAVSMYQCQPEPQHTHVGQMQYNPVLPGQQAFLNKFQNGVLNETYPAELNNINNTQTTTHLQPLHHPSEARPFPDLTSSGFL
DAX1 inh-2 = DAX1 (NR0B1) inhibitors, primary screen, cell-based, HEK293, Gal4-DAX1, luciferase luminescence; Nuclear receptor subfamily 0 group B member 1 (Homo sapiens), P51843; HEK293 Gal4-DAX1 luciferase reporter; inhibition, % at 6.75 µM; actives 0.99% (n = 340,000); AID 504766, 2011;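 active = inhibition above the mean over all tested compounds plus 3 SD, cut at about 4.2% in these data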;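 note: 0% = DAX1-transfected cells with DMSO and 100% = empty-vector control cells with DMSO; inhibition shows as a rise in luminescence from relieved DAX1 repression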
hcDAF12 agonist = H. contortus DAF-12 nuclear receptor activators, primary screen, cell-based, luminescence, HEK293, lit1-tk-luc reporter; HEK293 hcDAF-12 lit1-tk-luc reporter; 0% DMSO, 100% Δ7-dafachronic acid; activation, % at 6.8 µM; actives 1.4% (n = 370,000);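 active = activation above the mean of all tested compounds plus 3 SD, cut at about 5.5% in these data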;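 note: 100% = response to 3 µM Δ7-dafachronic acid high control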
DAX1 inh confirm = DAX1 (NR0B1) inhibitors relieving SF-1 repression, confirmation, cell-based, luminescence, HEK293T, full-length DAX-1, SF-1 activated StAR promoter. actives 87% (n = 2,400). inhibition, % at 6.8 µM. AID 652134, 2013. HEK293T StAR-promoter luciferase reporter, SF-1/DAX-1 repression. shares compounds with DAX1 inh-1;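 active = inhibition above the average of every tested compound plus 3 SD, cut at about 3.8% in these data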;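 note: 0% = DAX-1 cells with DMSO and 100% = no DAX-1 control cells with DMSO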
SF1 AF2mut Luc = StAR reporter signal changes without DAX1, counter-screen for DAX1 inhibitor project, cell-based, luminescence, AF-2 mutant SF-1, transactivation; AID 652136, 2013; actives 78% (n = 2,400); shares compounds with DAX1 inh-1; HEK293 StAR-luciferase, SF-1 AF2 mutant; inhibition, % at 6.8 µM;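 active = inhibition above the mean of all tested compounds plus 3 SD, cut at about 3% in these data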;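 note: 0% = DAX-1 transfected cells with DMSO and 100% = cells without DAX-1 with DMSO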
Active calls of the source: *; x = no result given. In the library only some 5.7% were active in any assay of this set; here they are far more common.

SMILES	DAX1 inh-1	ssDAF12 agonist	hgDAF-12 ag	AHR act	DAX1 inh-2	hcDAF12 agonist	DAX1 inh confirm	SF1 AF2mut Luc
CSc1cccc(NC(=O)c2sc3nc4n(c(=O)c3c2C)CCC4)c1	5.1*	-1	3	-6	1	0	1	2
Cc1nn(-c2ccc(C(=O)O)cc2)c(=O)c2ccccc12	0	-1	-1	1	-1	-1	x	x
Cn1ccnc1SCC(=O)Nc1ccc(SC(F)F)cc1	6.2*	0	5	0	1	2	8.4*	5.3*
CCc1c(C)sc(NC(=O)Cn2nc(C(F)(F)F)c3c2CCCC3)c1C#N	0	0	0	11	2	5	x	x
CCc1ccc(NC(=O)C(=O)c2ccccc2NC(C)=O)cc1	9.1*	0	10	6	3	4	12*	7.0*
c1ccc2nc(NN=C3CCCCC3)ccc2c1	4.5*	1.8*	10	x	3	6.7*	7.4*	3.1*
COc1ccc(C(=O)N/N=C/c2cccc3cccnc23)cc1	-1	-1	-3	4	-1	-2	x	x
COc1ccc(C(=O)N/N=C(\C)CC(=O)Nc2ccc3ccccc3c2)c(OC)c1	3	0	4	11	1	1	x	x
O=C(Nc1ccc(F)cc1F)c1ccc2ncsc2c1	4.9*	-1	7	-1	2	2	3	2
Cc1ccc(C(=O)NCc2ccccn2)cc1NC1=NC2CS(=O)(=O)CC2S1 (stereo not drawn)	0	-1	-2	0	0	2	x	x
Cc1cc(Cl)c2oc(C(=O)N(C)C3CCOC3)c(C)c2c1 (stereo not drawn)	6.6*	0	4	7	2	0	7.5*	2
O=c1[nH]c(NCCO)nc2c1C1(CCCC1)Cc1ccccc1-2	0	-1	0	2	1	-1	x	x
CCCCN1C(=O)C(=O)N(CC(=O)N2CCN(c3ccccc3)CC2)C1=O	2	0	4	1	0	-1	x	x
CCOc1ccc(C(F)(F)F)cc1NC(C)=O	0	-1	2	3	1	1	x	x
CC(Sc1ccccc1F)C(=O)Nc1ccc2c(c1)OCCO2 (stereo not drawn)	4.9*	0.9*	10	2	2	4	6.5*	4.0*
C/C(=N\NC(=O)c1ccccc1O)c1cccs1	5.4*	-1	7	3	-1	2	5.9*	2
O=C(CCNC(=O)c1ccc([N+](=O)[O-])cc1)Nc1ccc(F)cc1F	0	-1	-1	0	0	-1	x	x
O=C(Nc1ccccn1)c1ccc(Cl)s1	5.2*	0	12*	-2	2	1	7.0*	6.2*
CCOc1ncccc1C(=O)OCC(=O)N(CC(C)C)C1CCS(=O)(=O)C1 (stereo not drawn)	-1	-2	-3	7	2	-2	x	x
Cc1ccnc(NC(=O)c2cccc(S(=O)(=O)N3CCN(c4ccccc4)CC3)c2)c1	13*	0	10	-1	-1	5	4.0*	3
CC(C)c1ccc(/C=N/Nc2ccc(C(=O)O)cc2)cc1	-1	-2	-9	-9	-6	-2	x	x
